# Screens as filed in PubChem BioAssay.
# hgDAF-12 ag = hgDAF-12 agonism, primary luciferase screen; HEK293 GAL4-hgDAF12 UAS-luciferase reporter, agonist luminescence; normalized to butyrate control; activation, % at 6.8 µM; 370,000 tested, 1.8% active; AID 687014;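 active means activation above a cutoff set at the mean of all screened compounds plus 3 SD, cut at about 10% in these data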;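 further: 0% = DMSO wells and 100% = sodium butyrate wells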
# ssDAF-12 act = activators of S. stercoralis DAF-12 nuclear receptor; 370,000 tested, 1% active; activation, % at 6.8 µM; HEK293 ssDAF-12/GRIP1 lit1-tk-luc reporter, luminescence; % of 3 µM dafachronic acid response; AID 652126;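 active means activation above the mean over all tested compounds plus 3 SD, cut at about 0.9% in these data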;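 further: 0% = DMSO-only wells and 100% = 3 µM delta7-dafachronic acid wells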
# hcDAF-12 act = H. contortus DAF-12 activation, primary screen; activation, % at 6.8 µM; 370,000 tested, 1.4% active; HEK293 hcDAF-12 lit1-tk-luc reporter, luminescence; 0% DMSO, 100% Δ7-dafachronic acid; AID 652067;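 active means activation above the mean of all tested compounds plus 3 SD, cut at about 5.5% in these data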;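 further: 100% = response to 3 µM Δ7-dafachronic acid high control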
# SMARCA2 activ = SMARCA2 function activation, primary screen; MG213 cells, MMTV-luciferase reporter, dexamethasone, overnight; activation, % at 9.1 µM; 370,000 tested, 1% active; in the data active means activation above about 7.8%;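 further: 0% = vehicle wells and 100% = reference activator wells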
# DAX1 inh = DAX1 (NR0B1) inhibition, primary screen | inhibition, % at 6.8 µM | 370,000 tested, 1.1% active | HEK293T StAR-luciferase reporter, SF-1/DAX-1 repression relief | AID 652010;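 active means inhibition above the mean over all tested compounds plus 3 SD, cut at about 3.6% in these data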;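 further: 0% = DAX-1 cells with DMSO and 100% = cells lacking DAX-1 with DMSO; higher inhibition means more luminescence from relief of DAX-1 repression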
# The depositor's hits bear a star; . = not tested or not shown; ! = not confirmed by another sample. A selection: hits, their analogues and other compounds. The true share with any hit is near 4.2%.
SMILES,hgDAF-12 ag,ssDAF-12 act,hcDAF-12 act,SMARCA2 activ,DAX1 inh
N#Cc1ccc(Cn2ccc3ccc(-c4ccc5ccn(Cc6ccc(C#N)cc6)c5c4)cc32)cc1,2,-1,0,-1,-1
CN(CCc1ccccn1)c1ccccc1,12*,0,6.2*,0,0
Cn1c(/C(C#N)=C/c2ccc(O)cc2)nc2ccccc21,7,1.2*,0,6,1
CCCCCCCCN1C(=O)[C@@H](CC(=O)NCC23CC4CC(CC(C4)C2)C3)C[C@@]2(C(=O)OC)C1=C[C@H](C(C)C)O[C@@H]2C1CC1,1,0,-1,-1,1
O=C(O)c1ccc(N/N=C/C=C/c2ccccc2[N+](=O)[O-])cc1,12*,3.6*,5,0,4
CC1=C(C(=O)N2CCCCCC2)CC(CC(=O)NCCCN(C)C)C(=O)N1CCCN1CCCC1=O (stereo unspecified),0,0,0,5,-1
Cc1ccc(-c2cn3nc(-c4ccccc4)c(-c4ccccc4)nc3n2)cc1,0,-1,1,2,0
COc1ccc(-c2ccc(C(=O)Nc3ccc4c(c3)OCO4)c3occc23)c(C)c1,13*,0,3,-1,3
O=C(CC(=O)c1ccccc1O)c1ccc(F)cc1,11*,0,2,-1,2
O=C(CN1CCOCC1)Nc1ccc([N+](=O)[O-])cc1Br,0,1.3*,1,-1,-1
O=C(CSc1nnc(-c2ccncc2)n1-c1ccc(Cl)cc1)c1ccc(Cl)c(Cl)c1,-1,-2,-2,-1,0
COC(=O)c1cc(NC(=O)/C=C/c2ccc3c(c2)OCO3)cc(C(=O)OC)c1,-1,-1,1,-1,-1
COC(=O)C1CN(Cc2cn(Cc3ccccc3)nn2)CCS(=O)(=O)N1Cc1ccccc1 (stereo unspecified),-1,-2,-3,-1,0
CC1CCCCN1CCCNC(=O)c1ccc2c(c1)NC(=O)CN2C (stereo unspecified),-4,-1,2,7.9*,0
CC(=O)Nc1nc(-c2ccc3c(c2)OCO3)cs1,12*,0,3,0,2
CCN(C(=O)COc1cc(=O)n(CC)c2ccccc12)c1cccc(Cl)c1,-1,-1,-2,-3,-1
C[C@H](O)[C@@H]1CN2CCc3c([nH]c4c(-c5ccccc5)cccc34)[C@@H]2C[C@@H]1N(C)CC1CCCCC1,3,0,1,-3,0
CSc1nc(N)n2nccc2n1,0,-1,6.2*,-4,0
Cc1ccnc(NC(=O)CNC(=O)Cc2cccc3ccccc23)c1,9,1.3*,2,2,3
Cc1nc(SCC(=O)c2cc3ccccc3oc2=O)c(C#N)c(C)c1C(=O)Nc1ccccc1,2,1.1*,1,-1,1
CC(C)CNc1cccc2c1S(=O)(=O)N[C@@H](Cc1ccccc1)CO2,2,-1,-1,-3,-1
Cc1ccc(C(=O)OCC(=O)Nc2cc(C(C)(C)C)no2)c(C)c1,-1,-1,-1,-2,3.6*
CCCCCN1CCCCC(NC(=O)c2ccc(F)cc2)C1=O (stereo unspecified),-2,-1,-2,-1,-1
NC(=O)c1c(NC(=O)c2ccncc2)sc2c1CCCC2,5,-2,-2,3,0
C=CCSc1nnc(NC(=O)c2ccc3c(c2)OCCO3)s1,5,-1,1,-1,3.9*
SMILES,hgDAF-12 ag,ssDAF-12 act,hcDAF-12 act,SMARCA2 activ,DAX1 inh
CC(C)C[C@H](NC1(C(=O)NCCc2c[nH]c3ccccc23)CCN(C)CC1)C(=O)NCCCc1ccccc1,4,-2,-1,.,.
O=C(Nc1ccc(-c2cscn2)cc1)C1CCCN(Cc2ccccc2)C1 (stereo unspecified),4,-1,-3,0,2
COC(=O)C1CCN(c2nc3ccccc3nc2C(C#N)C(=O)OCC(C)C)CC1 (stereo unspecified),2,-1,0,6,-1
CC(=O)c1cnc(Nc2cccc(Cl)c2Cl)s1,13*,0,2,2,2
NC(=O)c1ccccc1NC(=O)c1ccc2c(c1)OCO2,11*,0,2,7,1
Cc1cc(OC[C@@H](O)CN2CCC(C(O)(c3ccccc3)c3ccccc3)CC2)ccc1Br,-2,-1,0,-7,-1
O=C(NCc1ccc2c(c1)OCO2)OCc1ccccc1,7,-1,2,0,4.0*
O=S1(=O)c2c(cccc2N2CC[C@H](O)C2)OCCCN1C1CC1,2,-1,0,0,-2
CC(=O)Nc1ccc2nc(-c3ccc(Br)o3)[nH]c2c1,11*,0,2,1,1
Cc1cccc(NC(=O)c2n[nH]c([N+](=O)[O-])c2Br)c1C,11*,1,3,1,3.6*
COc1cc(F)ccc1-c1csc(C(C)(NC(C)=O)c2ccccc2)n1 (stereo unspecified),-4,-2,-2,-5,-2
COc1cccc(NC(=O)c2cccc(OC)c2OC)c1,12*,0,0,4,2
O=C(CSc1cn[nH]n1)Nc1nc2ccccc2s1,5,0,6.0*,6,1
O=c1oc2ccc(Cl)cc2nc1/C=C(\O)c1cccs1,3,0,5.6*,5,2
CCOc1ccc(NC(=O)C(Cc2ccccc2)N2C(=O)c3cccc4cccc(c34)C2=O)cc1 (stereo unspecified),-2,1,6.0*,4,0
COc1ccc(Nc2nc(C)c3ccccc3n2)cc1,10,1.1*,6.5*,1,1
CCC(C)(C(=O)NC1CCCCC1)N(C)C(=O)c1ccccn1 (stereo unspecified),2,-1,6.1*,-2,0
COC(=O)c1sccc1NC(=O)c1csc(C)c1,1,1.0*,3,0,-1
COc1ccc(C(=O)O/N=C(\N)c2cccc(C)c2)cc1OC,2,0,0,4,0
c1ccc(-c2noc(CN3CCN(c4ccccc4)CC3)n2)cc1,1,-1,0,1,-1
O=C(NC1CCCC1)c1cc2c(ccc3ccccc32)o1,11*,0,5,8,3
Cc1cc2nc(-c3ccccc3)c(Cc3ccsc3)n2c(C)c1Br,6,2.0*,2,-1,0
CCN(CC)C(=O)C1=C(C)N(CCCN2CCCC2=O)C(=O)C(CC(=O)NCc2cccc3ccccc23)C1 (stereo unspecified),1,-1,1,-4,-1
CCc1nnc(NC(=O)CCC(=O)Nc2ccccc2)s1,0,-1,1,-4,1
Cc1ccnc(NC(=O)c2ccc3[nH]c(=O)c(=O)[nH]c3c2)c1,2,3.3*,1,-4,0
CC1CCC/C(=N/NC(=O)c2ccccc2-n2cccc2)C1 (stereo unspecified),1,-1,6.1*,0,0
Fc1cccc(Cl)c1C1SCc2nc3ccccc3n21 (stereo unspecified),-3,-1,1,1,-1
CC(C)C[C@H]1CN([C@@H](CC(C)C)CN2CCCC2CN2C(=S)NC[C@@H]2Cc2ccccc2)C(=S)N1CC1CCCCC1 (stereo partly specified),0,-1,-1,1,0
CN1CCCC1CCSc1ncccc1-c1nc2ccccc2[nH]1 (stereo unspecified),4,-1,-1,-2,1
